From article PMC8384837, “Expanding the binding specificity for RNA recognition by a PUF domain” come the findings set out here.

What all share (assay): yeast three-hybrid, YBZ-1, SC-Leu-His + 0.5 mM 3-AT, 4 days
Holding throughout (settings): tags: N-Gal4 AD-HA kept; label: inside an RPR1-promoter hybrid RNA with tandem MS2 sites; ssRNA

The target of experiment [1] is PUM1 PUF domain R3-FCE (Homo sapiens, UniProt Q14671 828-1176, C935F;R936C;Q939E). Summed up: (§1)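 A centromeric plasmid in strain YBZ-1 co-expressed Pumilio-1 PUF domain libraries, randomized at the three base-contacting residues of each repeat, with matching RNA elements; the strain carries a LexA–MS2 coat fusion and a HIS3 reporter. After four days on SC-Leu (input) or SC-Leu-His + 0.5 mM 3-AT (selection), the repeat regions were PCR-amplified and Illumina-sequenced. The interaction score is the log change in variant frequency from input to selection, using log2 and a pseudocount of 1 where absent.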

Experiment [2] addresses PUM1 PUF domain R3-WWV (Homo sapiens, UniProt Q14671 828-1176, C935W;R936W;Q939V). In outline: as §1
For experiment [3], the target named is PUM1 PUF domain R3-LFM (Homo sapiens, UniProt Q14671 828-1176, C935L;R936F;Q939M). In outline:
as §1

The target of experiment [4] is PUM1 PUF domain R5-LHP (Homo sapiens, UniProt Q14671 828-1176, C1007L;R1008H;Q1011P). Summed up:
as §1

In experiment [5] the target is PUM1 PUF domain R5-DGA (Homo sapiens, UniProt Q14671 828-1176, C1007D;R1008G;Q1011A). In outline: as §1
Experiment [6] addresses PUM1 PUF domain R8-SWS (Homo sapiens, UniProt Q14671 828-1176, N1122S;Y1123W;Q1126S). In outline:
as §1

Consider “GGCUAGAACUAGUGGAUCCCCCGGCGCCCGGCGGCUCGAGCCCGGGUAAGUGUAAGUAGUCUGCAUGCCGCCGGGCGCCAUGCCUGCAGGUCGACUCUAGAAAACAUG”, for which the binding signal is 3.54 log2 enrichment (interaction score) in experiment [1], 4.18 log2 enrichment (interaction score) in experiment [2] and 5.47 log2 enrichment (interaction score) in experiment [3].

As to “GGCUAGAACUAGUGGAUCCCCCGGCGCCCGGCGGCUCGAGCCCGGGUAAGUGUUAAUAGUCUGCAUGCCGCCGGGCGCCAUGCCUGCAGGUCGACUCUAGAAAACAUG”, the binding signal was 3.09 log2 enrichment (interaction score) in experiment [4] and 2.6 log2 enrichment (interaction score) in experiment [5]. As for “GGCUAGAACUAGUGGAUCCCCCGGCGCCCGGCGGCUCGAGCCCGGGUAAGCGUAAAUAGUCUGCAUGCCGCCGGGCGCCAUGCCUGCAGGUCGACUCUAGAAAACAUG”, in experiment [6], the binding signal is 2.67 log2 enrichment (interaction score). Regarding “GGCUAGAACUAGUGGAUCCCCCGGCGCCCGGCGGCUCGAGCCCGGGUAAGUGUAAUUAGUCUGCAUGCCGCCGGGCGCCAUGCCUGCAGGUCGACUCUAGAAAACAUG”, the binding signal in experiment [2] was 2.73 log2 enrichment (interaction score).
